This is a sample that favours compounds with a hit; in the whole collection about 2.3% have one here.
MCL1 BIM primary: disrupts human MCL1 binding to BIM-BH3 peptide; Q07820; GST-MCL1 / FITC-Bim-BH3 fluorescence polarization; inhibition, % at 10.9 µM; 0.68% of 320,000 active;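 active = inhibition above the mean inhibition of all tested compounds plus 3 SD, set per campaign, cut at about 40% in these data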;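 also: 0% = DMSO wells and 100% = unlabeled Bim-BH3 peptide control; higher means more loss of mP so more displacement of Bim peptide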
Mcl1-Bid inh: disrupts binding of human Mcl-1 to Bid peptide. Q07820. TR-FRET Mcl-1/Bid-Dy647 peptide binding, 1536-well. inhibition, % at 21.7 µM. 0.97% of 220,000 active. AID 1021;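 active = compounds that cut the binding signal by more than half at the single screening dose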;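 also: His-tagged Mcl-1 with europium anti-His antibody binding Bid BH3 peptide; 0% = Mcl-1 plus peptide wells and 100% = peptide-only wells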
Bim-Mcl-1: human Bim-Mcl-1 interaction inhibition. Q07820. Bead-based flow cytometry, Bim peptide-Mcl-1 binding. inhibition, % at 10 µM. 0.1% of 190,000 active. AID 1009; in the data active = inhibition above about 40%;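 also: 0% = no compound tracer wells and 100% = peptide blocker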
Mcl1-Noxa inh: Mcl-1/Noxa interaction inhibition; TR-FRET Mcl-1/Noxa peptide binding, 2 h; inhibition, % at 21.7 µM; AID 1022; Q07820; 1.5% of 220,000 active;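 active = compounds that cut the protein-peptide binding signal by more than 50% relative to plate controls in a single-dose test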;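 also: His-tagged Mcl-1 with rhodamine Noxa BH3 peptide and terbium anti-His antibody; 0% = Mcl-1 plus Noxa peptide wells and 100% = peptide-only wells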
BCLXL inh: inhibitors of human Bcl-xL; GST-Bcl-xL / FITC-Bim BH3 peptide fluorescence polarization; inhibition, % at 10.9 µM; 0.7% of 320,000 active; AID 2129;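 active = inhibition above the mean of all tested compounds plus 3 SD, cutoff set per campaign, cut at about 30% in these data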;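 also: 0% = DMSO wells and 100% = unlabeled Bim-BH3 peptide competitor; inhibitors lower millipolarization by displacing the labeled peptide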
Target sequence (Q07817 whole entry, looked up): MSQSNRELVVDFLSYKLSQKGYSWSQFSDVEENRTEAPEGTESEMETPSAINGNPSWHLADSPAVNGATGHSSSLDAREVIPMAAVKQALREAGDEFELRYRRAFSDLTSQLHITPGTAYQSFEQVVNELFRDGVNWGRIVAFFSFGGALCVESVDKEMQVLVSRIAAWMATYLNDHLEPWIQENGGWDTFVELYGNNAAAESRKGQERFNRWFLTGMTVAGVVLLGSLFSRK
GLD-1 TGE inh: GLD-1-TGE RNA interaction inhibition (C. elegans); Q17339; purified GLD-1 + fluorescein TGE RNA, fluorescence polarization; inhibition, % at 5.96 µM; 0.44% of 320,000 active; AID 2280;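 active = percent inhibition above a per-plate cutoff, the plate mean of test compounds plus 3 SD, cut at about 30% in these data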;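 also: 0% = DMSO wells with GLD-1 and probe and 100% = wells lacking GLD-1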
BCLXL inh confirm: Bcl-xL (human) inhibition, MCL1 counter-screen confirmation; GST-Bcl-xL / FITC-Bim BH3 peptide FP binding; 54% of 1,700 active; inhibition, % at 10.9 µM; AID 2166; shares compounds with MCL1 BIM primary;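 active = inhibition above a cutoff equal to the mean inhibition of all tested compounds plus 3 SD, cut at about 30% in these data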;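 also: 0% = DMSO wells and 100% = unlabeled Bim BH3 control peptide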
MCL1 inh confirm: MCL1-BIM-BH3 interaction inhibition, confirmation. AID 2168. inhibition, % at 10.9 µM. shares compounds with MCL1 BIM primary. GST-MCL1 / FITC-Bim-BH3 fluorescence polarization. 61% of 1,700 active;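 active = inhibition above the average of all tested compounds plus 3 SD, cut at about 40% in these data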;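 also: 0% = DMSO wells and 100% = unlabeled Bim-BH3 control peptide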
An asterisk follows results filed as active; . = not tested or not shown; + = active, no number.

SMILES	MCL1 BIM primary	Mcl1-Bid inh	Bim-Mcl-1	Mcl1-Noxa inh	BCLXL inh	GLD-1 TGE inh	BCLXL inh confirm	MCL1 inh confirm
CC(C)c1ccc(C2C3CSCC=C3C(C#N)=C(N)C2(C#N)C#N)cc1 (configuration not stated)	-13	-28	-1	14	0	4	.	.
Cc1ccc(-c2c(C)sc3ncn(CC(=O)N4CCOCC4)c(=O)c23)cc1C	10	-55	.	-4	3	-2	.	.
Cc1ccc(/C=C2/NC(=O)N(Cc3ccc(Br)cc3)C2=O)o1	46*	-15	-1	19	21	25	-2	21
O=[N+]([O-])c1cc(/C=N\Nc2ccccn2)ccc1Cl	0	.	.	.	-2	2	.	.
COc1cc2c(cc1OC)CN(C(=O)Cc1c(F)cccc1Cl)CC2	-1	.	.	.	1	4	.	.
O=C(OCCN1C(=O)c2cccc3c(N4CCOCC4)ccc(c23)C1=O)c1cccc(Cl)c1	66*	-13	0	-161	41*	81*	3	-19
Cc1ccc(S(=O)(=O)Nc2ccc3c(c2)OCCO3)c(C)c1NS(C)(=O)=O	-3	.	.	.	3	2	.	.
O=C(CN1C(=O)/C(=C/c2ccco2)SC1=S)NC1CCS(=O)(=O)C1 (configuration not stated)	64*	.	.	.	44*	17	20	31
COC(=O)C1=C(CSc2nc3c(cc2C#N)CN(C)CC3)OC(N)=C(C#N)C1c1ccccc1F (configuration not stated)	100*	-23	-5	34	86*	48*	23	21
CC(C)S(=O)(=O)c1csc(NC(=O)Nc2cccc([N+](=O)[O-])c2)c1Cl	-2	1	.	15	-5	1	.	.
COC(=O)c1ccccc1NCc1cc(=O)oc2cc(O)c(O)cc12	60*	.	.	.	9	-1	23	65*
Cc1ccc(NC(=O)CN2C(=O)N/C(=C/c3cccn3-c3ccc(C(=O)O)cc3)C2=O)cc1	79*	44	9	102*	27	5	41*	85*
COc1cc(/C=N/NC(=O)C2CC(=O)N(c3ccc(C)cc3)C2)cc(OC)c1OC (configuration not stated)	-8	.	.	.	-2	4	.	.
C=CCN(c1ccccc1)S(=O)(=O)c1cccc(C(=O)N2CC(C)CC(C)C2)c1 (configuration not stated)	8	.	.	.	4	0	.	.
CN=Cc1nc(-c2ccccc2)oc1O	-3	-43	.	7	-3	4	.	.
O=C(N/N=C/c1cc2cc3c(cc2nc1Cl)OCO3)c1ccncc1	-1	-4	.	-2	3	6	.	.
O=C(CSc1nc(C2CC2)nc2ccccc12)N1c2ccccc2Sc2ccc(C(F)(F)F)cc21	47*	-22	-4	-27	2	7	11	14
O=c1[nH]c(-[n+]2ccc3ccccc3c2)c(/C=N/N=C(\[O-])c2ccccc2)s1	99*	.	.	.	93*	137*	22	34
CC(=O)Oc1ccc2c(=O)c(Oc3ccccc3)coc2c1OC(C)=O	50*	-104	0	26	15	-2	20	40
CCOC(=O)c1[nH]cnc1C(=O)Nc1ccc(F)cc1	7	-21	-2	16	3	1	.	.
O=C(O)CN1C(=O)/C(=C\c2ccccc2OCc2ccc(Cl)cc2Cl)SC1=S	55*	.	.	.	17	-4	31*	45*
CC(=O)NC1C(OC(=O)/C=C/c2ccccc2)OC(COC(C)=O)C(OC(C)=O)C1OC(C)=O (configuration not stated)	6	.	.	.	5	3	.	.
COc1ccc(-c2csc(NC(=O)CSc3nc(C)cs3)n2)cc1	5	-10	-4	9	5	3	.	.
Cn1c(SCC(=O)Nc2nncs2)nnc1C1CC1	46*	.	.	.	14	9	11	29
COc1ccc(Cl)cc1CN1CCN(c2nc(C)cc(C)c2C#N)CC1	85*	-8	-1	14	78*	14	57*	82*
SMILES	MCL1 BIM primary	Mcl1-Bid inh	Bim-Mcl-1	Mcl1-Noxa inh	BCLXL inh	GLD-1 TGE inh	BCLXL inh confirm	MCL1 inh confirm
CCOC(=O)NC1(Nc2ccc(C)cc2)Oc2ccccc2O1	58*	-37	0	11	28	1	41*	46*
Cc1c(NC(=O)c2ccc(S(=O)(=O)N(C)c3ccccc3)cc2)c(=O)n(-c2ccccc2)n1C	7	-15	0	-2	3	1	.	.
COc1ccc(/C=C2\CCCc3c2nc2ccccc2c3C(=O)O)cc1OC	159*	-25	.	30	145*	120*	170*	191*
O=C(NCCCN1CCCCC1)C1CCN(S(=O)(=O)N2CCC3(CC2)OCCO3)CC1	2	.	.	.	6	-2	.	.
Cc1ccc2cc(/C=N/NC(=O)[C@H]3C[C@@H]3c3ccccc3)c(Cl)nc2c1	10	-4	-2	-2	-2	0	.	.
O=C(O)CN1C(=O)/C(=C\c2cc(Br)ccc2OCc2ccccc2F)SC1=S	46*	.	.	.	18	-5	20	25
C#CCN1C(=O)S/C(=C\c2ccc(N3CCOCC3)cc2C)C1=O	70*	-6	0	-5	-9	-47	121*	153*
O=c1ccc2c(-c3ccccc3)c3ccc(O)cc3oc-2c1	110*	.	.	.	106*	75*	119*	121*
Cc1nnc(SCC(=O)c2ccc(C(C)C)cc2)s1	6	-8	-6	15	1	-2	.	.

Screens from PubChem.
